# An excerpt weighted towards active compounds, which were near 4.9% of everything screened.
# HSF1 activator = increases HSF-1 driven luciferase reporter signal; NIH3T3-HGL HSF-1 luciferase reporter, MG132, 8 h; 100% = twice DMSO control signal; AID 504408; activation, % at 9 µM; hit rate 1.7% among 300,000;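 active means mean replicate activation of at least 50% with a set share of replicates each reaching 50%; inconclusive means only one of those two conditions met; inactive means mean below 50% and too few replicates reaching it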;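 further: 0% = median of the neutral control wells and 100% = twice that signal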
# HSP90 refold inh = HSP90 refolding inhibition in rabbit reticulocyte lysate; hit rate 0.91% among 290,000; inhibition, % at 5.6 µM; luciferase refolding luminescence, 3 h;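 active means inhibition above the screen-wide mean plus 3 SD, computed separately per campaign, cut at about 16% in these data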;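 further: 0% = DMSO wells and 100% = 60 µM geldanamycin wells; inhibitors lower the luminescence because luciferase stays unfolded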
# HSF1 inh = HSF1 inhibition; NIH3T3-HGL HSE-luciferase, MG132-induced, luminescence 8 h; stronger effect = lower value; activity change, negative = inhibition, % at 7.5 µM (by protocol); hit rate 0.77% among 300,000; AID 2098;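 active means more than half of replicate wells show activity change below -50%, luminescence cut by over half; inconclusive means some wells, but at most half, below -50%; inactive means no replicate well below -50%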;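 further: luciferase reports HSF-1 transcriptional activity via heat shock element; 0% = median of DMSO wells and -100% = zero luminescence signal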
# dFosB activator = activators of mouse delta FosB homodimer. P13346. purified delta FosB, TAMRA-CDK5 oligo fluorescence polarization; percent of positive-control signal above neutral wells. activation, % at 25 µM. hit rate 0.99% among 340,000. AID 493131;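 active means mean activation above about 17%, with every replicate also reaching it, limit read from the data, passing the limit was not always enough; inconclusive means only one of the two conditions met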
# Target sequence (P13346 whole entry, looked up): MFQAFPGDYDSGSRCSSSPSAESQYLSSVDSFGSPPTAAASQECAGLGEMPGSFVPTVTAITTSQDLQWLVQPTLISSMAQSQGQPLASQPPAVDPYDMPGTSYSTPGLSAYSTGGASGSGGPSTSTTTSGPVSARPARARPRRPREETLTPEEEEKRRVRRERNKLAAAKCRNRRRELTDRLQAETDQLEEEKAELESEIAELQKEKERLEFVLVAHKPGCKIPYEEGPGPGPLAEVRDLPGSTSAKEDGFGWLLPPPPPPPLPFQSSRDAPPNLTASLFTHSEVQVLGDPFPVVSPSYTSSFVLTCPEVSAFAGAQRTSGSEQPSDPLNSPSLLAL
# Platelet DG rel = platelet dense granule release activity | human platelet-rich plasma, SFLLRN dense granule ATP release, luminescence | inhibition, %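 (compounds screened at 7.5 µM in platelet-rich plasma)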 | hit rate 0.22% among 300,000;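 active means mean replicate score, as percent of positive control, at or above 50; inconclusive means mean below 50 but at least one replicate at or above 50; inactive means mean and every replicate below 50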
# MPTP inh = permeability transition pore inhibition; isolated mouse mitochondria, Ca2+ swelling absorbance, 30 min; inhibition, % at 10 µM; hit rate 1.4% among 360,000; AID 602449;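 active means inhibition of 50% or more, scaled per plate between neutral and stimulator controls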;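 further: 0% = DMSO wells given calcium and 100% = 1 mM EGTA wells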
# Rh123 counter = Rhodamine 123 counter-screen of mitochondrial pore hits | AID 624504 | shares compounds with MPTP inh | hit rate 78% among 5,000 | isolated mitochondria, membrane potential, Rhodamine 123 fluorescence | inhibition, % at 10 µM; in the data active means inhibition above about 22%;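 further: 0% = DMSO vehicle and 100% = positive control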
# MPTP abs DR = dose response confirmation of mitochondrial permeability transition pore inhibitors. isolated mitochondria swelling, absorbance. hit rate 58% among 780. AID 651561. shares compounds with MPTP inh. IC50, µM; in the data active means IC50 below about 20 µM
# MPTP counter DR = counter-screen for mitochondrial permeability transition pore inhibitors, dose response; IC50, µM; shares compounds with MPTP inh; AID 651564; isolated mitochondria counterscreen, fluorescence read-out; hit rate 49% among 780; in the data active means IC50 below about 80 µM
# * marks the source's active call; other numbers are inactive results; i = inactive; ? = inconclusive; . = not tested or not shown; + = active, no number; ! = not confirmed by another sample.
SMILES,HSF1 activator,HSP90 refold inh,HSF1 inh,dFosB activator,Platelet DG rel,MPTP inh,Rh123 counter,others
O=C1CC(N2CCC(n3c(=O)[nH]c4ccccc43)CC2)C(=O)N1c1ccc(F)cc1 (stereo not drawn),34,1,3,-6,6,-3,.,
O=c1[nH]c2ccccc2n1C1CCN(C(CCc2ccccc2)c2nnnn2C2CCCCC2)CC1 (stereo not drawn),.,.,.,.,.,2,.,
Cc1[nH]c2c(C(F)(F)F)cccc2c1CCN,-6,7,-1,-6,-5,73*,-7,MPTP abs DR=i;MPTP counter DR=>80
CN(Cc1cccc(-c2ccncc2)c1)C(=O)Oc1ccccc1Cc1ccccc1,.,.,.,.,.,90*,114*,
CCOC(=O)C1(c2ccccc2)CCN(CCC(=O)Nc2ccc(OC)cc2)CC1,.,.,.,.,.,0,.,
CCCCN1C(=O)/C(=C/c2ccc(N3CCCCCC3)cc2)C(=O)NC1=S,9,-1,-1,.,-7,.,.,
CCN1CCN(c2cc(N3CCCC3)c([N+](=O)[O-])cc2F)CC1,11,0,2,1,-2,8,.,
CC(C)NS(=O)(=O)c1ccc(OCC(=O)N2CCN(Cc3ccc4c(c3)OCO4)CC2)c(Cl)c1,4,4,-3,-8,-5,54*,32*,
COc1cccc(CCNCc2ccc(SC)cc2)c1,-15,5,-4,1,-10,88*,-11,MPTP abs DR=13*;MPTP counter DR=>80
O=C1c2cccc3cccc(c23)C(=O)N1/N=C/c1c(O)n(-c2ccccc2)c(=O)[nH]c1=O,18,-4,2,5,-6,-2,.,
Cc1cc(O)c2c3c(c(=O)oc2c1)CCC(C)C3 (stereo not drawn),-1,-1,-3,7,1,57*,89*,
O=c1[nH]c2ccccc2n1C1CCN(CCCC(c2ccc(F)cc2)c2ccc(F)cc2)CC1,31,1,9,28*,0,88*,-8,
Oc1ccc(C2NCc3ccccc3-n3cccc32)cc1Cl (stereo not drawn),4,-1,5,-6,1,84*!,-15,MPTP abs DR=i;MPTP counter DR=>80
Oc1c(Br)c(Br)c(Br)c(Br)c1Br,.,.,.,5,.,67*,87*,
CN(C)c1ccc(/C=C/C=C2/C(=O)NC(=O)N(c3ccccc3)C2=O)cc1,119*,4,73,10,18,51*,-28,
Oc1c(Cl)cc(Cl)cc1CN1CCN(Cc2ccccc2)CC1,-1,-4,12,-2,2,-1,.,
CNCC[C@H](Oc1cccc2ccccc12)c1cccs1,5,6,16,4,-2,94*,-13,MPTP abs DR=3.9*;MPTP counter DR=68*
CCOc1cc(CNCCc2c[nH]c3ccccc23)cc(Cl)c1OC,-46,-2,?,5,-6,95*,16,MPTP abs DR=3.4*;MPTP counter DR=18*
O=C(NCc1cccnc1)Nc1ccc([N+](=O)[O-])cc1,-3,1,3,-3,20,66*,96*,
CCCCn1nnnc1C(c1cccc(OC)c1OC)N1CCC2(CC1)C(=O)NCN2c1ccccc1 (stereo not drawn),.,.,.,.,.,-1,.,
CC(C)C[C@H]1COc2cc(N3CCN(C)CC3)ccc2S(=O)(=O)N1,.,.,.,.,.,0,.,
CCCCCCCC(=O)NC(Oc1ccccc1[N+](=O)[O-])C(Cl)(Cl)Cl (stereo not drawn),4,10,2,5,0,70*,59*,
c1ccc2c(CN3CCCCC3)c[nH]c2c1,-10,6,-5,4,5,3,.,
Cc1ccc(Cl)cc1N1CCN(CCN)CC1,-9,-3,-6,0,6,78*,-8,MPTP abs DR=12*;MPTP counter DR=>80
Oc1c(Cl)cccc1Cc1cc(Cl)cc(Cl)c1O,.,.,.,-3,.,81*,64*,
SMILES,HSF1 activator,HSP90 refold inh,HSF1 inh,dFosB activator,Platelet DG rel,MPTP inh,Rh123 counter,others
CN(Cc1cccc(-c2ccncc2)c1)C(=O)Oc1ccccc1Cl,.,.,.,.,.,47,.,
CC(C)N(C(=O)CCl)c1ccccc1,.,.,.,-2,.,1,.,
CNC(=O)Oc1cccc2ccccc12,26,4,0,5,8,2,.,
CNCC(O)c1cccc(OC(=O)c2ccccc2C)c1 (stereo not drawn),.,5,.,-5,.,61*,-5,MPTP abs DR=8.9*;MPTP counter DR=>80
O=C1C(=O)N(c2ccccc2)P(=O)(N(CCCl)CCCl)N1c1ccccc1,.,.,.,-5,.,-2,.,
C[C@]12CCC3[C@@H](CCC4=CC(=O)CC[C@@]43C=O)C1CCC2=O (stereo partly drawn),3,3,-3,0,-8,0,.,
O=C1NCN(c2ccccc2)C12CCN(C(c1nnnn1C1CCCC1)C1CC1)CC2 (stereo not drawn),.,.,.,.,.,-3,.,
CCCCn1c(O)c(C(CC)=NCc2ccc3c(c2)OCO3)c(=O)[nH]c1=O,-32,3,-18,-9,3,68*,27*,
CC(C)(C)c1ccc(CSc2cnn(C(C)(C)C)c(=O)c2Cl)cc1,-7,2,-4,-7,2,92*,85*,
CCCCCCCSc1cc(OC)c(CCN(C)C)cc1OC,12,0,1,?,3,103*,-13,
Nc1c2c(nc3sc4c(c13)CCCC4)CCCC2,37,-2,26,-2,-1,55*,80*,
COC(=O)C1=C(c2ccc(OC(F)(F)F)cc2)C[C@@H]2CC[C@H]1N2C(=O)NCCOc1ccccc1Cl,.,.,.,6,.,-1,.,
CN1CCN(c2cc(N3CCCCCC3)c(F)cc2[N+](=O)[O-])CC1,11,-3,0,1,2,52*,-6,MPTP abs DR=13*;MPTP counter DR=>80
OC1(c2ccc(Cl)cc2)CCN(Cc2c[nH]c3ccccc23)CC1,-15,.,1,1,-1,94*,-16,MPTP abs DR=5.3*;MPTP counter DR=>80
Oc1c(Br)cc(Br)cc1Br,.,.,.,-3,.,1,.,
COC(=O)C1=C(c2cc3ccccc3s2)C[C@@H]2CC[C@H]1N2C(=O)N1CCC(O)CC1,-7,.,-5,-8,-10,-2,.,
Cc1ccc(C[n+]2c(-c3ccc(C)cc3)cc(-c3ccc(C)cc3)cc2-c2ccc(C)cc2)cc1,1,.,9,-2,-8,93*,116*,
Cc1ccc(-c2cc(-c3ccc(C)cc3)[n+](-c3ccc(C(=O)O)cc3)c(-c3ccc(C)cc3)c2)cc1,-30,.,-28,-6,-2,0,.,
NC(Cc1ccc(F)cc1)c1csc(Nc2ncccn2)n1 (stereo not drawn),.,.,.,.,.,2,.,
CCOC(=O)C1(c2ccccc2)CCN(CCC(=O)Nc2cccc(Br)c2)CC1,.,.,.,18*,.,77*,11,
CSc1ncc(/C=C2/C(=O)NC(=O)N(C)C2=O)cn1,3,-2,-4,1,6,-1,.,

# Compound activity from PubChem BioAssay.
